From PubChem BioAssay
The list is not random: actives were taken first. Their share in the collection is about 3.4%.
PKM2 act: activators of human pyruvate kinase M2. P14618. purified PKM2, Kinase-Glo ATP luminescence, activation; response scale: 0% is enzyme alone, no compound. Potency, µM (series often up to 57.5 µM), actives largely listed as activators. hit rate 0.34% among 260,000. AID 1631; further: nearly all actives have a fitted effect of over 55% in size
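hPK-M2, >95% pure; 0.1 mM ADP / 0.5 mM PEP final; imidazole pH7.2 buffer w/ 7 mM MgCl2, 50 mM KCl; 1 h RT; Kinase-Glo lum. Intermediate enzyme activity for dual inhibitor/activator qHTS.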
GCN5L2 inh-1: GCN5L2 (KAT2A) acetyltransferase inhibition; Q92830; GCN5L2 HAT assay, ThioGlo1 CoA-SH fluorescence; Potency, µM (top dose mostly 58.9 µM), hits mostly inhibitors; hit rate 0.21% among 390,000; AID 504327
Target sequence (Q92830 whole entry, looked up): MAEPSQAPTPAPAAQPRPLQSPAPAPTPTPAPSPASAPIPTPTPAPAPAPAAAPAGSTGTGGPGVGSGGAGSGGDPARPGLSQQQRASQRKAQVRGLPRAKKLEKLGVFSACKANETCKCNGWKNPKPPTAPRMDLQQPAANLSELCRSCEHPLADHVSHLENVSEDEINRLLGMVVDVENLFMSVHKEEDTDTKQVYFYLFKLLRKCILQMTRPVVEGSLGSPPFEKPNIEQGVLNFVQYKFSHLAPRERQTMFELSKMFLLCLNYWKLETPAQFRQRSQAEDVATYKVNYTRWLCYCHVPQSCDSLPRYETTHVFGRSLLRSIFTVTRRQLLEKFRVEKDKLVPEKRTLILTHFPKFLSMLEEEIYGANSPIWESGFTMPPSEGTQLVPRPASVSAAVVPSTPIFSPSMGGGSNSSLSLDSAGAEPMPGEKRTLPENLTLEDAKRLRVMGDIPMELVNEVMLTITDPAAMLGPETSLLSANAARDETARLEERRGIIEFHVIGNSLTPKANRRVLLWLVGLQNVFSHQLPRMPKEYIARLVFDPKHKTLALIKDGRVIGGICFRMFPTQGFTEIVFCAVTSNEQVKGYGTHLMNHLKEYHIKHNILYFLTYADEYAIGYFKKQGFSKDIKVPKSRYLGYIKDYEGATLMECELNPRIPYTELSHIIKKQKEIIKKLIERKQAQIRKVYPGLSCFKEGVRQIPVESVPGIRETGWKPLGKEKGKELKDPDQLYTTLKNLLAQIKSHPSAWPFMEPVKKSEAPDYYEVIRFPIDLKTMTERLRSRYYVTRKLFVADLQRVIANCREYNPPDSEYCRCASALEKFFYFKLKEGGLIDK
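qHTS, 1536-well. 20nM enzyme, pH 7.5 HEPES/EDTA/Tween-20 buffer; 15 min compound preinc., RT. Start: 75uM H3(1-25), 70uM AcCoA, 50uM ThioGlo1. Read Ex340/Em540 at t=0 (autofluorescence flag) and t=20 min.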
VDR inh: vitamin D3 receptor (human) inhibition. P11473. VDR-SRC2-3 peptide fluorescence polarization, 2 h. Potency, µM, actives largely listed as inhibitors. hit rate 0.93% among 400,000. AID 504847
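Compounds are added to VDR with labelled SRC2-3 coactivator peptide and held 2 h at room temperature. Inhibition of the VDR–peptide interaction is then read as a change in fluorescence polarization.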
PLK1 PBD inh: PLK1 (human) polo-box domain binding inhibition; P53350; Plk1 PBD binding of FITC phosphopeptide, fluorescence polarization; Potency, µM, most hits filed as inhibitors; hit rate 2.8% among 360,000; AID 720504; further: series mostly up to about 57 µM; nearly all actives have a fitted effect of over 65% in size
Mito fusion act: blocks mitochondrial division or promotes mitochondrial fusion. S. cerevisiae fusion-defective mutant growth rescue, CellTiterGlo 48 h. Potency, µM (series often up to 46.1 µM), usual class: activators. hit rate 0.23% among 320,000. AID 485298; further: nearly all actives have a fitted effect of over 45% in size
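S. cerevisiae fusion-defective temperature-sensitive mutants (e.g. fzo1-1, mgm1-5) grown 48 h at 37C in YPEG (ethanol/glycerol non-fermentable) medium with 23 nl compound per well; growth rescue read as CellTiterGlo luminescence.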
GLS inhibitor: inhibitors of human glutaminase (GLS); GLS enzymatic activity, qHTS titration; O94925; Potency, µM (highest dose often 45.5 µM), hits mostly inhibitors; hit rate 0.21% among 410,000; AID 624170
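Compounds were pin-transferred onto hKGA, after which L-glutamine (1 mM solution) and a detection mix of glutamate oxidase, HRP and Amplex Red were added. Initial and 30 min RT fluorescence reads were collected.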
HeLa tox: reduces HeLa cell viability in PKM2 activator counter-screen. shares compounds with PKM2 act. activity change, negative = cytotoxicity, % at 57.5 µM. 230 tested, under 10 active. HeLa viability, CellTiter-Glo ATP luminescence, 24 h
GCN5L2 inh-2: human KAT2A HAT inhibition, hit confirmation. GCN5L2 HAT, ThioGlo1 CoA fluorescence, 20 min. shares compounds with GCN5L2 inh-1. hit rate 70% among 140. AID 588347. Potency, µM, hits mostly inhibitors
USP1 UbRho: USP1-UAF1 deubiquitinase inhibition validated. shares compounds with VDR inh. Ub-Rhodamine cleavage, fluorescence kinetic read. Potency, µM (titrated, usually from 56.8 µM), most hits filed as inhibitors. hit rate 50% among 50. AID 540327
VDR confirm: inhibits human vitamin D receptor, primary hit validation; shares compounds with VDR inh; VDR-coactivator inhibition assay, qHTS confirmation; Potency, µM, hits mostly inhibitors; hit rate 89% among 840
VDR FP: confirmation of human VDR-coactivator binding inhibitors, fluorescein label | shares compounds with VDR inh | VDR-coactivator binding, fluorescein fluorescence polarization | Potency, µM (series often up to 57.1 µM), most hits filed as inhibitors | hit rate 48% among 840 | AID 602200
VDR bla: inhibits human VDR in beta-lactamase reporter cells. Potency, µM (top dose mostly 46.1 µM), hits mostly inhibitors. shares compounds with VDR inh. AID 602202. VDR beta-lactamase reporter cells, FRET ratio; cells co-treated with VDR agonist LG190178. hit rate 23% among 840
VDR cytotox: cytotoxic in counter-screen for VDR inhibitors. shares compounds with VDR inh. hit rate 18% among 840. AID 602204. cytotoxicity counter-screen, cell viability, qHTS. Potency, µM (top dose mostly 48.3 µM), usual class: cytotoxic; further: nearly all actives have a fitted effect of over 75% in size
TbPYK confirm: confirmation of Trypanosoma brucei pyruvate kinase inhibitors. shares compounds with PLK1 PBD inh. recombinant TbPYK, Kinase-Glo ATP luminescence. Potency, µM (doses to about 76.9 µM), most hits filed as inhibitors. hit rate 67% among 890. AID 720569; further: nearly all actives have a fitted effect of over 70% in size
TbPYK ADP-Glo: TbPYK inhibition, orthogonal confirmation | shares compounds with PLK1 PBD inh | recombinant TbPYK, ADP-Glo luminescence, 60 min | Potency, µM (doses to about 76.9 µM), most hits filed as inhibitors | hit rate 62% among 890; further: nearly all actives have a fitted effect of over 75% in size
Hits are given with their value; . = inactive; ? = inconclusive; / = not tested or not shown; [ ] = remark or other dose. The call rests on the fitted dose curve; in most records, active means well fitted curve in the direction sought with a large enough effect; inconclusive means small, poorly fitted or top-dose-only effect, or another doubt; inactive means no such curve, though single readings can be large; an effect the other way counts as inactive or inconclusive.

SMILES	PKM2 act	GCN5L2 inh-1	VDR inh	PLK1 PBD inh	Mito fusion act	GLS inhibitor	VDR confirm	VDR FP	VDR bla	VDR cytotox	others
CCN(CC)C(=O)N[C@@H]1C=C2c3cccc4[nH]cc(c34)C[C@H]2N(C)C1	/	?	40µM	/	/	.	/	/	/	/
Nc1c(C(=O)NCC2CCCO2)c2nc3ccccc3nc2n1Cc1ccco1 (centres undefined)	18µM	.	.	.	?	.	/	/	/	/	HeLa tox=.
NC(=NCc1ccc(Cl)cc1)SCCCc1cnc[nH]1	/	.	?	/	/	/	/	/	/	/
O=C(O)CCC(=O)NCCC1=c2ccccc2=N/C1=C\c1c(O)n(Cc2ccc(F)cc2)c(=S)[nH]c1=O	.	18µM	20µM	1.2µM	.	?	6	?	.	.	GCN5L2 inh-2=5.1;TbPYK confirm=4.5µM;TbPYK ADP-Glo=14µM
CN1CCC(O)(c2cccs2)C(C(=O)c2cccs2)C1 (centres undefined)	.	.	?	27µM	.	.	20	25µM	?	?
C=CCN1C(=O)/C(=C/c2ccc(Br)s2)C(=O)NC1=S	?	.	20µM	1.3µM	.	.	4.2	.	?	.
O=c1oc(Cl)c(Cl)c2ccccc12	/	.	25µM	0.34µM	?	.	5	?	?	17µM	USP1 UbRho=7.4µM
Cc1[nH]ccc2c1[nH]c1cc(=O)ccc12	.	?	.	.	.	.	/	/	/	/
O=c1[nH]c2ccccc2n1C1CCN(CCCC(c2ccc(F)cc2)c2ccc(F)cc2)CC1	.	.	?	.	.	.	/	/	/	/	USP1 UbRho=?
CCOc1ccc(N2C(=O)NC(=O)/C(=C\c3ccc(N4CCCCC4)o3)C2=O)cc1	.	.	.	.	.	.	/	/	/	/
C/C(=C\c1ccc(N(C)C)cc1)[N+](=O)[O-]	.	.	20µM	?	.	.	6.7	?	.	?
CC(C)(O)[C@@H]1C2OC(=O)[C@@H]1[C@]1(O)C[C@H]3O[C@]34C(=O)O[C@H]2[C@]14C	/	.	.	/	/	/	/	/	/	/
O=C(O)CSCC(=O)N(Cc1ccccc1)c1nc(-c2ccccc2)c(-c2ccccc2)s1	.	11µM	?	30µM	.	.	/	/	/	/	GCN5L2 inh-2=23
COc1ccc(-c2oc3cc(OC)ccc3c(=O)c2O)cc1	/	?	.	/	/	/	/	/	/	/
NC(=O)CNC(=O)[C@H](Cc1ccccc1)NC(=O)[C@H](CCCN=C(N)N)NC(=O)[C@@H](N)Cc1ccc(O)cc1	/	.	.	/	/	/	/	/	/	/
CC(=O)OCC1=C[C@H]2[C@@H]3C(C)(C)[C@]3(OC(=O)Cc3ccccc3)C[C@@H](C)[C@]2(O)[C@@H]2C=C(C)C(=O)[C@@]2(O)C1	/	.	.	/	/	/	/	/	/	/
COc1cc2c(ccc3c4cc(OC)c(OC)cc4c[n+](C)c23)cc1O	/	/	.	.	/	.	/	/	/	/
C[C@@H]1CC[C@H]2[C@H](C)[C@H]3CC[C@@]4(O)[C@@H]5CC(=O)[C@H]6CC(=O)CC[C@]6(C)[C@H]5C[C@H]4[C@@H]3CN2C1	/	.	.	/	/	/	/	/	/	/
CN1CC[C@]23c4c5ccc(O)c4OC2C(O)CCC3[C@H]1C5 (some centres undefined)	/	/	/	/	/	.	/	/	/	/
Cn1cc(C(=O)OCC(=O)Nc2ccccc2)c2ccccc21	/	.	.	.	.	.	/	/	/	/
CN1C(=O)/C(=C/c2ccc(Cl)s2)C(=O)NC1=S	.[11.5 µM]	.	20µM	1.5µM	.	.	6.7	?	?	.
Cn1c(O)c(C=Nc2ccccc2-c2ccccc2)c(=O)n(C)c1=O	.	.	.	.	.	.	/	/	/	/
CC/C=C\C[C@@H](/C=C/C=C\C/C=C\C/C=C\CCCC(=O)O)OO	/	/	.	/	/	/	/	/	/	/
NCC(CC(=O)O)c1ccc(Cl)s1 (centres undefined)	/	.	.	/	/	/	/	/	/	/
CN(C)c1ccc(/C=C/[N+](=O)[O-])cc1	.	.	?	.	.	.	?	.	.	.
Oc1c(Br)c(Br)c(Br)c(Br)c1Br	/	32µM	?	27µM	.	.	/	/	/	/	GCN5L2 inh-2=14
COc1cccc(C2CC3C(=O)C=CC2N3Cc2ccccc2)c1 (centres undefined)	.	.	?	.	.	.	18	?	21µM	.
CN(N=O)c1cc(O)ccc1O	/	?	45µM	/	23µM	/	/	/	/	/
O=C1NC(=O)C(=Cc2cc(Cl)ccc2OCc2ccc(C(=O)O)cc2)C(=O)N1	.	.	50µM	7.5µM	.	.	?	?	.	.	TbPYK confirm=25µM;TbPYK ADP-Glo=32µM
CN1C(=O)C(=Cc2ccccc2Oc2ccc(Cl)cc2)C(=O)N(C)C1=O	.	.	28µM	4.7µM	.	.	17	18µM	.	.
